# Source: PubChem
# FMDV antiviral: FMDV antiviral activity by firefly signal; 120,000 compounds, 0.23% hits; FMDV antiviral cell assay, firefly luciferase signal; Potency, µM (titrated, usually from 57.5 µM), for the others: at the highest dose activity change, negative = inhibition, actives largely listed as inhibitors; AID 1745856; note: nearly all actives have a fitted effect of over 60% in size
# FMDV RLuc: FMDV antiviral activity by Renilla signal | FMDV replicon cells, Renilla luciferase signal | Potency, µM (series often up to 57.5 µM), for inactives: at the highest dose activity change, negative = inhibition, actives largely listed as inhibitors | 120,000 compounds, 0.32% hits | AID 1745857; note: nearly all actives have a fitted effect of over 55% in size
# An asterisk follows results filed as active; ? = inconclusive; [ ] = dose if it differs, or a comment. A selection: hits, their analogues and other compounds. The true share with any hit is near 0.45%. Calls come from the whole dose curve. % is set by controls: 0 for no effect and ±100 for the full control effect; potency is the fitted concentration of half-maximal effect.
SMILES,FMDV antiviral,FMDV RLuc
O=C(Nc1ccncc1)c1ccc(-c2ccccc2)cc1,-10.7%,3.16µM*
Cc1nc2c3ccccc3nc(NNC(=O)CCC(=O)N3CCN(c4cccc(C(F)(F)F)c4)CC3)n2n1,-9.5%,-20.5%
Cc1sc(NC(=O)c2ccco2)nc1-c1ccc2c(c1)N(C)C(=O)CO2,4.0%,-0.9%
Cc1ccc(OCCn2cc(C(=O)C3CC3)c3ccccc32)cc1,68.5%,41.2%
COc1ccc(S(=O)(=O)Nc2cc(C)cc(C)c2)c2cccnc12,15.3%,-37.5%
Cc1nn(Cc2ccc(F)cc2)c(C)c1NC(=O)c1cc(-c2cccs2)on1,35.5µM*,?
CCOc1ccccc1NC(=O)CN1C=NS(=O)(=O)c2ccccc21,-18.9%,-12.2%
CCCOc1ccc(C(=O)C(CCC(CNC(C)(C)C)C(=O)c2ccc(OCCC)cc2)CNC(C)(C)C)cc1 (stereo not drawn),?,28.2µM*
Cc1c(S(=O)(=O)N2CCCC2c2ccccc2F)cnn1C(F)F (stereo not drawn),-4.9%,4.9%
O=C(NC1(c2ccccc2)CCC1)c1cc(=O)[nH]c2ccccc12,-3.0%,14.3%
COc1ccc(CCNc2oc(COc3ccc(Cl)cc3)nc2C#N)cc1OC,28.2µM*,?
Cn1c(=O)c2c(ncn2Cc2cccc(OCC(F)(F)F)c2)n(C)c1=O,7.08µM*,4.47µM*
O=C(/C=C/c1ccc(Cl)c(Cl)c1)c1ccccc1OC(F)F,28.0%,39.1%
CCCN1CCN(CC2=C(C(=O)OCC)C(c3cccc(OC)c3OC)NC(=O)N2)CC1 (stereo not drawn),-25.7%,-10.7%
Cc1cccc(NC(=O)CSc2nc3ccc(NC(=O)COc4ccccc4C)cc3s2)c1,?,5.01µM*
COC(=O)c1ccc(CSc2nc3c([nH]c4ccccc43)c(=O)n2-c2cc(C)cc(C)c2)o1,-20.5%,-9.1%
CCC(C(=O)Nc1sc2c(c1C#N)CCCC2)n1cnc2c1c(=O)n(C)c(=O)n2C (stereo not drawn),-9.6%,0.4%
Fc1cccc(-c2nc(COc3ccccc3F)co2)c1,159.7%,10.0%
CCc1cccc(C)c1NC(=O)Cn1c(=O)n(-c2ccc(C)cc2)c(=O)c2c1cnn2C,3.6%,10.3%
CCOC(=O)c1c(S(=O)(=O)N2CCC(C(=O)NCc3ccccc3Cl)CC2)c(C)n(C)c1C,-1.0%,89.9%
CCOc1ccc2nc(SCC(=O)N(Cc3ccccc3)C3CCS(=O)(=O)C3)[nH]c2c1 (stereo not drawn),1.7%,5.3%
COc1ccc(N2CCN(C(=O)CSc3c4c(nc5ccc(Cl)cc35)CCCC4)CC2)cc1,0.6%,-7.3%
CCCCc1ccc(NC(=O)COc2cccc3c(=O)n(C)ccc23)cc1,?,8.91µM*
O=C(Nc1ccc(F)c(Cl)c1)c1ccc(-c2ccccc2)cc1,118.2%,10.5%
Cc1ccc(CNC(=O)C2CCCN(c3ncnc4onc(-c5ccc(F)cc5)c34)C2)cc1 (stereo not drawn),7.0%,-0.8%
SMILES,FMDV antiviral,FMDV RLuc
CC1=C(C(=O)Nc2cccc(C(F)(F)F)c2)C(c2ccc(C(F)(F)F)cc2)NC(=O)N1 (stereo not drawn),-8.7%,-12.6%
O=C(Nc1nc(-c2cccc3ccccc23)cs1)c1cccs1,12.6µM*,?
Cc1ccc(CN(C)CC(=O)Nc2ccc(C(F)(F)F)cc2)cc1,-2.6%,1.4%
COCCOc1ccc(/C=C/C(=O)c2ccc(C#N)cc2)cc1OC,10.5%,13.4%
CCOc1ccc(Cn2cnc3c2c(=O)n(C)c(=O)n3C)cc1OCC,12.6µM*,11.2µM*
Cc1cccc(OCCCn2cnc3c2c(=O)n(C)c(=O)n3C)c1,-8.1%,-19.8%
CCOc1ccc2nc(SCC(=O)N3CCN(S(=O)(=O)c4ccccc4)C3C(C)C)[nH]c2c1 (stereo not drawn),25.1µM*,?
O=c1[nH]c(=O)n(Cc2ccccc2)c2c1C(C(F)(F)F)(C(F)(F)F)N=C(c1cccs1)N2,20µM*,?
COc1ccccc1OCCn1cc(C(C)=O)c2ccccc21,?,15.8µM*
Cc1ccc2nc(NC(=O)c3cccn(Cc4ccccc4F)c3=O)sc2c1,32.6%,12.6%
CC(C)(C)c1ccc(NC(=O)c2cccc(CN3CCCC3=O)c2)cc1,?,28.2µM*
N#Cc1nc(-c2ccco2)oc1N1CCN(C(=O)CNC(c2ccccc2)c2ccccc2)CC1,?,10µM*
COc1ccc(CNC(=O)C(C)OC(=O)c2ccc3c(c2)NC(=O)CS3)cc1OC (stereo not drawn),25.1µM*,?
CCOC(=O)N1CCc2c(sc(NCc3ccc(OC)c(OC)c3OC)c2C(=O)Nc2ccc(OC)cc2OC)C1,-25.6%,8.5%
Cc1nc2nncn2c(NCc2ccc(F)cc2)c1C,?,8.91µM*
Cc1ccc(S(=O)(=O)N(C)C)cc1NC(=O)c1ccc2ccccc2n1,100.3%,-4.9%
CS(=O)(=O)N1CCCc2cc(C(=O)c3cc4ccccc4o3)ccc21,-17.3%,?
CCc1nc(NCc2ccncc2)c(C#N)c2c1CCCC2,7.08µM*,?
Cc1ccc(Nc2nc(C(=O)N3CCC(C(=O)NCc4ccccc4)CC3)cs2)cc1,47.6%,11.5%
CC(Nc1ccc([N+](=O)[O-])c2cnccc12)c1ccc(F)cc1 (stereo not drawn),?,25.1µM*
CC(=O)Nc1nonc1-c1nnc(SCc2ccc(C)cc2)n1C,99.9%,-3.3%
Cc1onc(-c2ccccc2Cl)c1C(=O)Oc1ccccc1F,-19.4%,37.2%
O=C(CN1CCN(c2ccc(C(F)(F)F)cn2)CC1)NC1CCCCC1,28.2µM*,?
O=C(Nc1ccc(-n2cccn2)c(F)c1)C1CCN(C(=O)c2ccco2)CC1,-6.9%,-19.3%
COc1ccc(NC(=O)C2=C(C)Nc3ncnn3C2c2cccn2C)cc1 (stereo not drawn),-4.5%,7.1%
SMILES,FMDV antiviral,FMDV RLuc
CCOc1ccc2c(=O)c(-c3ccc(OC)c(OC)c3)c(C)oc2c1,-19.9%,-28.6%
COc1ccccc1CNC(=O)Cn1c(=O)oc2cc(S(=O)(=O)N3CCC(C)CC3)ccc21,28.2µM*,?
CCCn1ccc2c(OCC(=O)NCc3ccc(C)cc3)cccc2c1=O,-9.9%,12.6%
COc1ccc(CNc2cc(-c3ccc(OC)cc3)nc3nncn23)cc1,-16.8%,-20.9%
O=[N+]([O-])c1ccccc1/C=N/Nc1ccc(S(=O)(=O)Nc2cccc(Cl)c2)cc1[N+](=O)[O-],11.2µM*,-77.1%
Cc1nc(CN2CCN(S(=O)(=O)c3ccccc3Cl)CC2)cs1,-11.0%,-4.8%
O=C1CSc2ccc(C(=O)NNC(=O)c3cc(-c4ccccc4)nc4ccccc34)cc2N1,17.3%,4.8%
CC(NC(=O)c1cccc(S(=O)(=O)N(C)C)c1)c1cc2ccccc2o1 (stereo not drawn),-3.2%,39.6%
CC(=O)c1c(C)[nH]c(C(=O)C(C)OC(=O)c2ccc(F)cc2Cl)c1C (stereo not drawn),20µM*,8.91µM*
CCOc1ccccc1NC(=O)Nc1ccc(CN2CCOCC2)cc1,121.2%,-5.6%
Cc1ccc(-c2c(NC(=O)c3ccc([N+](=O)[O-])cc3)oc3ccccc3c2=O)cc1,57.9%,14.9%
COc1ccc(-n2ccnc(NCCc3ccccc3)c2=O)cc1OC,-1.9%,4.7%
COc1cc(-c2noc(-c3ccc(Br)cc3)n2)cc(OC)c1OC,7.2%,-0.7%
C#CCOc1ccc(OC(=O)c2ccc(OCCCCCC)cc2)cc1,10.3%,-9.4%
COc1ccc(C(=O)Nc2nnc(SCc3cc(=O)c4cc(C)cc(C)c4[nH]3)s2)cc1,12.4%,-10.1%
COCCOc1ccc(C(=O)/C=C/c2cc(OC)c(OC)c(OC)c2)cc1,?,28.2µM*
Cc1cccc(Nc2nc(C(=O)N3CCC(C)CC3)cs2)c1,25.1µM*,12.6µM*
CCN(CC)S(=O)(=O)NCc1ccnc(N2CCN(c3ccc(F)cc3)CC2)c1,?,10µM*
